{"source": "PubChem BioAssay AID977611", "origin": "cited, not measured here", "assay": "PubChem AID 977611", "details": "PDB protein-ligand complexes, literature Kd", "note": "Among all 3,900 compounds or so, about 3,900 (100%) were called active. Cut-off not given; nearly all actives show Kd up to about 4200 µM. The set was probably picked from earlier hits. The list shows a part of the results. Numbered stars: 1 amine (or outer) side, 2 acyl side, 3 side chain; on linkers, the order of the positions; unused ones are H or OH. *1 amine or outer side, *2 acyl side, *3 side chain or, on linkers, in order; H or OH if unused. Where a SMILES comes first, the peptide text is derived from it. Square brackets hold non-standard residues; d marks the D form. Bridges are numbered along the chain shown (N, C = ends). Side-chain parts run from the residue outwards. Peptide text beside a SMILES is read from it. [ ]: non-standard residue; d: D form. X2 = C[C@@H](O)C(C)(C)n1cc([C@@H](O)[C@H](N[*:1])C(=O)[*:2])c2ccccc21; X1 = CC(C)C[C@@H](C(=O)[*:2])N(C[C@H](Cc1ccccc1)N[*:3])[*:1]; Ala(3R-Me,3-isobutenyl) = CC(C)=C[C@@H](C)[C@H](N)C(=O)O; NMeLeu(5-OH,4R) = CN[C@@H](C[C@@H](C)CO)C(=O)O; Phe(βR-OMe) = CO[C@H](c1ccccc1)[C@H](N)C(=O)O; Orn(CH(NH2)2) = NC(N)NCCC[C@H](N)C(=O)O; NMeL = CN[C@@H](CC(C)C)C(=O)O; S5 = C=CCCC[C@](C)(N)C(=O)O"}
{"compound": "Cc1ccc(C(=O)Nc2ccc(S(O)(O)O)c3cc(S(O)(O)O)cc(S(O)(O)O)c23)cc1N", "values": [{"measurement": "Kd", "setting": "protein: Nucleocapsid protein, PDB entry 4j4v", "value": "440 nM (active)"}]}
{"compound": "NCCc1c[nH]c2ccccc12", "values": [{"measurement": "Kd", "setting": "protein: Biogenic amine-binding protein, PDB entry 4ge1", "value": "370 nM (active)"}]}
{"compound": "Cc1[nH]c2ccccc2c1CC(=O)N[C@@H](Cc1ccccc1)C(=O)N(C)c1ccccc1", "values": [{"measurement": "Kd", "setting": "protein: CAPSID PROTEIN P24 CA Hexamer, PDB entry 4qnb", "value": "260 nM (active)"}, {"measurement": "Kd", "setting": "protein: Capsid protein p24, PDB entry 4u0e", "value": "120 nM (active)"}]}
{"compound": "CC(C)C[C@H](NC[C@H](Cc1ccccc1)NC(=O)[C@H](CC(N)=O)NC(=O)CNC(=O)[C@@H]1CCCN1C(=O)[C@@H](N)CCCNC(N)N)C(=O)N[C@@H](CCC(N)=O)C(=O)N[C@@H](CO)C(=O)N[C@@H](CCCNC(N)N)C(=O)N1CCC[C@H]1C(N)=O", "note": "(H-[X1]([Asn-Gly-Pro-Orn(CH(NH2)2)])QS[Orn(CH(NH2)2)]P-NH2)", "values": [{"measurement": "Kd", "setting": "protein: PR(HIV-1 protease) with the V82A mutation (PRV82A), PDB entry 2aof", "value": "28200 nM (active)"}, {"measurement": "Kd", "setting": "protein: wild-type PR(HIV-1 protease), PDB entry 2aoi", "value": "96700 nM (active)"}]}
{"compound": "CC(C)C[C@H](NC(=O)[C@@H](NC(=O)[C@@H]1CCCN1)C(C)C)C(=O)N[C@@H](Cc1ccccc1)C(=O)N1CCC[C@H]1C(=O)NCC(=O)N[C@@H](CCC(N)=O)C(=O)N1CCC[C@H]1C(=O)N[C@@H](Cc1ccccc1)C(=O)NCC(=O)N[C@@H](CCC(N)=O)C(=O)N1CCC[C@H]1C(=O)N1CCC[C@H]1C(=O)O", "note": "(H-PVLFPGQPFGQPP-OH)", "values": [{"measurement": "Kd", "setting": "protein: CAPSID PROTEIN P24 CA Hexamer, PDB entry 4wym", "value": "99800 nM (active)"}]}
{"compound": "H-PVLFPGQPFGQPPA-OH", "values": [{"measurement": "Kd", "setting": "protein: Capsid protein p24, PDB entry 4u0a", "value": "50000 nM (active)"}]}
{"compound": "H-PVLFPGAPFGQPPA-OH", "values": [{"measurement": "Kd", "setting": "protein: Capsid protein p24, PDB entry 4u0b", "value": "50000 nM (active)"}]}
{"compound": "COC(=O)C[C@@H]1N=C(c2ccc(Cl)cc2)c2c(sc(C)c2C)-n2c(C)nnc21", "values": [{"measurement": "Kd", "setting": "protein: Bromodomain-containing protein 4, PDB entry 4f3i", "value": "36.1 nM (active)"}]}
{"compound": "NC1NC(=O)c2ncn([C@@H]3O[C@H](CO[P+](O)(O)O[C@H]4[C@@H](O)[C@H](n5cnc6c5NC(N)NC6=O)O[C@@H]4COP(O)O)[C@@H](OP(O)O)[C@H]3O)c2N1", "note": "(some centres not stated)", "values": [{"measurement": "Kd", "setting": "protein: Simian 11 rotavirus (serotype 3 / strain SA11-Ramig), PDB entry 4g0a", "value": "25.3 nM (active)"}]}
{"compound": "C[C@H]1OC(c2cccc(O)c2O)=N[C@@H]1C(=O)N(CCCNC(=O)c1cccc(O)c1O)CCCNC(=O)c1cccc(O)c1O", "values": [{"measurement": "Kd", "setting": "protein: Neutrophil gelatinase-associated lipocalin, PDB entry 4k19", "value": "4.4 nM (active)"}]}
{"compound": "H-EDMFAKLKDKFFNEINK-OH", "values": [{"measurement": "Kd", "setting": "PDB entry 2nm1", "value": "34 nM (active)"}]}
{"compound": "H-TFKKTN-OH", "values": [{"measurement": "Kd", "setting": "protein: Coatomer subunit beta', PDB entry 4j86", "value": "171000 nM (active)"}]}
{"compound": "H-ITFEDLLDYYGP-OH", "values": [{"measurement": "Kd", "setting": "protein: HIV-1 Capsid Protein(L211S), PDB entry 3ds4", "value": "64500 nM (active)"}, {"measurement": "Kd", "setting": "protein: HIV-1 Capsid Protein(N183A), PDB entry 3ds0", "value": "14900 nM (active)"}, {"measurement": "Kd", "setting": "protein: HIV-1 Capsid Protein(Y169A), PDB entry 3ds3", "value": "6000 nM (active)"}]}
{"compound": "CC(C)C[C@H](NC(=O)[C@@H](NC(=O)[C@H](CCC(=O)O)NC(=O)[C@@H](N)Cc1ccc(O)cc1)[C@@H](C)O)C(=O)N[C@@H](CO[P+](O)(O)O)C(=O)N[C@@H](CC(=O)O)C(=O)N[C@@H](CO[P+](O)(O)O)C(=O)N[C@@H](CCC(=O)O)C(=O)O", "values": [{"measurement": "Kd", "setting": "protein: Msx2-interacting protein, PDB entry 2rt5", "value": "190 nM (active)"}]}
{"compound": "H-ITYDKGIQTDQ-OH", "values": [{"measurement": "Kd", "setting": "protein: Dynein light chain 1, cytoplasmic, PDB entry 4ht6", "value": "620 nM (active)"}]}
{"compound": "CC[C@H](C)[C@H](N)C(=O)N[C@H](C(=O)N[C@@H](Cc1ccccc1)C(=O)N[C@@]1(C)CCC/C=C\\CCC[C@@](C)(C(=O)N[C@@H](Cc2ccc(O)cc2)C(=O)N[C@@H](Cc2ccc(O)cc2)C(=O)NCC(=O)N[C@@H](CCCCN)C(=O)N[C@@H](CCCCN)C(=O)N[C@@H](CCCCN)C(=O)O)NC(=O)[C@H](CC(C)C)NC(=O)[C@H](CC(C)C)NC(=O)[C@H](CC(=O)O)NC1=O)[C@@H](C)O", "note": "(H-ITF[S5]DLL[S5]YYGKKK-OH; staple (Z) 4-8)", "values": [{"measurement": "Kd", "setting": "protein: Capsid protein p24(W184A, M185A), PDB entry 2l6e", "value": "1000 nM (active)"}]}
{"compound": "CC(C)C[C@H](NC(=O)[C@H](CCCCN)NC(=O)[C@H](CC(C)C)NC(=O)[C@@H](NC(=O)[C@H](CC(N)=O)NC(=O)[C@H](CCC(N)=O)NC(=O)[C@H](CCCCN)NC(=O)[C@@H](NC(=O)[C@H](Cc1ccc(O)cc1)NC(=O)[C@H](CCCCN)NC(=O)[C@@H]1CCCN1)C(C)C)[C@@H](C)O)C(=O)N[C@@H](C)C(=O)N[C@H](C(=O)O)[C@@H](C)O", "values": [{"measurement": "Kd", "setting": "protein: SEC3 wt, PDB entry 1jwm", "value": "270000 nM (active)"}]}
{"compound": "CC[C@H](C)[C@H](N)C(=O)N[C@H](C(=O)N[C@@H](Cc1ccccc1)C(=O)N[C@@H](CCC(=O)O)C(=O)N[C@@H](CC(=O)O)C(=O)N[C@@H](CC(C)C)C(=O)N[C@@H](CC(C)C)C(=O)N[C@@H](CC(=O)O)C(=O)N[C@@H](Cc1ccc(O)cc1)C(=O)N[C@@H](Cc1ccc(O)cc1)C(=O)NCC=O)[C@@H](C)O", "note": "(H-ITFEDLLDYYG-aldehyde)", "values": [{"measurement": "Kd", "setting": "protein: HIV-1 Capsid Protein(E187A), PDB entry 3ds1", "value": "2000 nM (active)"}]}
{"compound": "O=C1N[C@@H](c2ccc(O)cc2)c2c(-c3ccccc3)n[nH]c21", "values": [{"measurement": "Kd", "setting": "protein: Capsid protein p24, PDB entry 4u0f", "value": "1200 nM (active)"}]}
{"compound": "CC(C)C[C@H](NC(=O)[C@H](CO)NC(=O)[C@H](CC(=O)O)NC(=O)[C@H](CC(C)C)NC(=O)[C@H](CC(C)C)NC(=O)[C@H](CC(=O)O)NC(=O)[C@H](CC(=O)O)NC(=O)[C@@H](NC(=O)[C@H](CCC(N)=O)NC(=O)[C@H](CC(=O)O)NC(=O)[C@H](CCC(N)=O)NC(=O)[C@H](CO)NC(=O)[C@H](C)NC(=O)[C@@H](NC(=O)[C@@H](NC(=O)CNC(=O)[C@H](C)N)C(C)C)C(C)C)C(C)C)C(=O)NCC(=O)N[C@@H](Cc1ccccc1)C(=O)O", "values": [{"measurement": "Kd", "setting": "protein: Chemotaxis protein cheY, PDB entry 2pl9", "value": "67400 nM (active)"}]}
{"compound": "CC(C)C[C@H](NC(=O)CNC(=O)[C@@H](N)CCC(N)=O)C(=O)N[C@@H](CC(C)C)C(=O)N[C@@H](CC(=O)O)C(=O)N[C@@H](C)C(=O)N[C@@H](CC(C)C)C(=O)N[C@@H](CC(=O)O)C(=O)N[C@@H](CC(C)C)C(=O)N[C@@H](C)C(=O)N[C@@H](CO)C(=O)O", "values": [{"measurement": "Kd", "setting": "protein: 14-3-3 protein zeta/delta, PDB entry 4n7g", "value": "2200 nM (active)"}]}
{"compound": "Cc1cc(C)c([C@H]2C(C(=O)c3cccs3)=C(O)C(=O)N2c2ccc(CC(=O)O)cc2)cc1C", "values": [{"measurement": "Kd", "setting": "protein: Polymerase cofactor Ebola virus VP35, PDB entry 4ibb", "value": "271000 nM (active)"}]}
{"compound": "O=C(O)Cc1ccc(N2C(=O)C(O)=C(C(=O)c3ccc(Cl)s3)[C@@H]2c2cc(Br)cs2)cc1", "values": [{"measurement": "Kd", "setting": "protein: Polymerase cofactor Ebola virus VP35, PDB entry 4ibf", "value": "36800 nM (active)"}]}
{"compound": "CN[C@@H](C)Cc1ccccc1", "values": [{"measurement": "Kd", "setting": "protein: Anti-METH scFv, PDB entry 4gqp", "value": "0.25 nM (active)"}]}
{"compound": "CO[C@H](c1ccccc1)[C@@H]1NC(=O)[C@H](C)NC(=O)[C@H](C[C@@H](C)CO)N(C)C(=O)[C@H]([C@H](O)c2cn(C(C)(C)[C@@H](C)O)c3ccccc23)NC(=O)[C@H]([C@H](C)C=C(C)C)NC(=O)[C@H](CC(C)C)N(C)C(=O)[C@H](C(C)C)NC1=O", "note": "(cyclo(A[Phe(βR-OMe)]V[NMeL][Ala(3R-Me,3-isobutenyl)][X2][NMeLeu(5-OH,4R)]))", "values": [{"measurement": "Kd", "setting": "protein: Probable ATP-dependent Clp protease ATP-binding subunit(F2Y mutant), PDB entry 3wdd", "value": "780 nM (active)"}, {"measurement": "Kd", "setting": "protein: Probable ATP-dependent Clp protease ATP-binding subunit, PDB entry 3wdc", "value": "12 nM (active)"}, {"measurement": "Kd", "setting": "protein: Probable ATP-dependent Clp protease ATP-binding subunit, PDB entry 3wde", "value": "124 nM (active)"}]}
{"compound": "CNC(=O)Nc1cc(Br)cc(NC(=O)NS(=O)(=O)c2cc(C)c(CCOC)s2)n1", "values": [{"measurement": "Kd", "setting": "protein: Fructose-1,6-bisphosphatase 1, PDB entry 4mjo", "value": "600 nM (active)"}]}
